The source of these data is the supplement of paper PMC11001985.

Unmarked numbers belong to inactive results.

Sequence of UniProt P07996 (P07996 whole entry, looked up): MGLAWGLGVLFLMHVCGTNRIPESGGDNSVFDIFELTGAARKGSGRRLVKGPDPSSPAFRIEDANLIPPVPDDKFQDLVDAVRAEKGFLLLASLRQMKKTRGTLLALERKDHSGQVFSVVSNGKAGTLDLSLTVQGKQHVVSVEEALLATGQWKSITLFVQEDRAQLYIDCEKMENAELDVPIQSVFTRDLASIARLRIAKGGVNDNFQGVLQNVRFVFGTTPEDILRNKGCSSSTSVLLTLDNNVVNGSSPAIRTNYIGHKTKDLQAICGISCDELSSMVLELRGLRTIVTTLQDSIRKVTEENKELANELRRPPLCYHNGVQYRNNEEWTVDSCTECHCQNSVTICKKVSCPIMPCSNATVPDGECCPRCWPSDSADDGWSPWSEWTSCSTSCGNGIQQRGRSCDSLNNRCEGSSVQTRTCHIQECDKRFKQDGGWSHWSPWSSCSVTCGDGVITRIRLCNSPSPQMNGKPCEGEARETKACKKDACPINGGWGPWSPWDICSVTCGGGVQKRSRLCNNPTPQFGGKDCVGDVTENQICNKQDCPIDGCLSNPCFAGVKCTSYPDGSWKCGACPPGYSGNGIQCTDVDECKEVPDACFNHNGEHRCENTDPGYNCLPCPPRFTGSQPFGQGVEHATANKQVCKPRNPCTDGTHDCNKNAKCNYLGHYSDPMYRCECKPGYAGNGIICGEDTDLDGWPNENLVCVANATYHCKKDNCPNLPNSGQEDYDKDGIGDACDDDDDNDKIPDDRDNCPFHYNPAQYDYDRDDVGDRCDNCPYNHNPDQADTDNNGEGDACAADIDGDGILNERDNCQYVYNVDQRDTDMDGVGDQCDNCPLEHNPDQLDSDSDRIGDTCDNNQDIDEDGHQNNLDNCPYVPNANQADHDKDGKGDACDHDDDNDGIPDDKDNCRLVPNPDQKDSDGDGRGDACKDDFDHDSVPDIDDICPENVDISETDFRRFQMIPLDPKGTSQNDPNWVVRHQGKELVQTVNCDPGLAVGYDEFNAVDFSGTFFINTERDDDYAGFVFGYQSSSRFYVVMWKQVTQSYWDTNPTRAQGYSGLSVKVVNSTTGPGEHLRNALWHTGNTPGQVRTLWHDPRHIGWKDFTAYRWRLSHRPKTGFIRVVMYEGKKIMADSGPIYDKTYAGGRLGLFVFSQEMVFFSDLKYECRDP
Sequence of UniProt P02786 (P02786 whole entry, looked up): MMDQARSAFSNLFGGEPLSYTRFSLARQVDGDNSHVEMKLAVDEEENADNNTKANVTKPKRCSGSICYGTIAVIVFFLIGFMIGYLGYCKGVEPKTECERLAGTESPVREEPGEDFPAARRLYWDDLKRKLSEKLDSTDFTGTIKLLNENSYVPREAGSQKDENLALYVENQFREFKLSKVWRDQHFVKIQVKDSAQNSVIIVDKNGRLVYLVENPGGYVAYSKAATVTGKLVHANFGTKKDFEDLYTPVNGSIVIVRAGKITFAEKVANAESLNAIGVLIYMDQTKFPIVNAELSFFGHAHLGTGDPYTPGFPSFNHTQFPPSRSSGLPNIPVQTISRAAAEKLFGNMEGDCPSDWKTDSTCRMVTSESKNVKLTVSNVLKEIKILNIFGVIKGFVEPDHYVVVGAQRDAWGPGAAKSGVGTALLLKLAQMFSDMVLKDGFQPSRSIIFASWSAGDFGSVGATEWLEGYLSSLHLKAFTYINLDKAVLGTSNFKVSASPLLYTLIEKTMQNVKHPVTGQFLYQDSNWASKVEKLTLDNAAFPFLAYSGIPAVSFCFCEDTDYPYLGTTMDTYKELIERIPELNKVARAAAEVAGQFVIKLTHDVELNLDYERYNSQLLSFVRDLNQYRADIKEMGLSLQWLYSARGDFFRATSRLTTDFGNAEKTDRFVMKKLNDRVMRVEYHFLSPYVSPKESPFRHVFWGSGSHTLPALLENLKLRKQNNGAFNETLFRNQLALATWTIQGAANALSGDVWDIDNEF
Sequence of UniProt Q13561 (Q13561 whole entry): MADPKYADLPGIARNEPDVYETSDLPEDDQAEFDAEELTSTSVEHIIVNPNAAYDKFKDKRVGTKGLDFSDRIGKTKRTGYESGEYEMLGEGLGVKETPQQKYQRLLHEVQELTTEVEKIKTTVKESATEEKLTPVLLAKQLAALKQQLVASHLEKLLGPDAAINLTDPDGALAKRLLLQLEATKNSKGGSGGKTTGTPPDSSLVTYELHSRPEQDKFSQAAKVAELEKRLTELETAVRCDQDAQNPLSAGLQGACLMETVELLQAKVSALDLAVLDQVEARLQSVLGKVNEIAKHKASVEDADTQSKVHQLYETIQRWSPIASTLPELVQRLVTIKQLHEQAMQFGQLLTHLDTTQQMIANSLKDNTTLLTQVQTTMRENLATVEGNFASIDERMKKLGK
Sequence of UniProt P69905 (P69905 whole entry): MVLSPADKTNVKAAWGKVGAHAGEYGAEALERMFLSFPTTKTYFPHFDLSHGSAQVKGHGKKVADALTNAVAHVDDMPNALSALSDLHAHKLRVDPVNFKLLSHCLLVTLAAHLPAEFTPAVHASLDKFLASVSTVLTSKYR
Sequence of UniProt P02751 (P02751 whole entry): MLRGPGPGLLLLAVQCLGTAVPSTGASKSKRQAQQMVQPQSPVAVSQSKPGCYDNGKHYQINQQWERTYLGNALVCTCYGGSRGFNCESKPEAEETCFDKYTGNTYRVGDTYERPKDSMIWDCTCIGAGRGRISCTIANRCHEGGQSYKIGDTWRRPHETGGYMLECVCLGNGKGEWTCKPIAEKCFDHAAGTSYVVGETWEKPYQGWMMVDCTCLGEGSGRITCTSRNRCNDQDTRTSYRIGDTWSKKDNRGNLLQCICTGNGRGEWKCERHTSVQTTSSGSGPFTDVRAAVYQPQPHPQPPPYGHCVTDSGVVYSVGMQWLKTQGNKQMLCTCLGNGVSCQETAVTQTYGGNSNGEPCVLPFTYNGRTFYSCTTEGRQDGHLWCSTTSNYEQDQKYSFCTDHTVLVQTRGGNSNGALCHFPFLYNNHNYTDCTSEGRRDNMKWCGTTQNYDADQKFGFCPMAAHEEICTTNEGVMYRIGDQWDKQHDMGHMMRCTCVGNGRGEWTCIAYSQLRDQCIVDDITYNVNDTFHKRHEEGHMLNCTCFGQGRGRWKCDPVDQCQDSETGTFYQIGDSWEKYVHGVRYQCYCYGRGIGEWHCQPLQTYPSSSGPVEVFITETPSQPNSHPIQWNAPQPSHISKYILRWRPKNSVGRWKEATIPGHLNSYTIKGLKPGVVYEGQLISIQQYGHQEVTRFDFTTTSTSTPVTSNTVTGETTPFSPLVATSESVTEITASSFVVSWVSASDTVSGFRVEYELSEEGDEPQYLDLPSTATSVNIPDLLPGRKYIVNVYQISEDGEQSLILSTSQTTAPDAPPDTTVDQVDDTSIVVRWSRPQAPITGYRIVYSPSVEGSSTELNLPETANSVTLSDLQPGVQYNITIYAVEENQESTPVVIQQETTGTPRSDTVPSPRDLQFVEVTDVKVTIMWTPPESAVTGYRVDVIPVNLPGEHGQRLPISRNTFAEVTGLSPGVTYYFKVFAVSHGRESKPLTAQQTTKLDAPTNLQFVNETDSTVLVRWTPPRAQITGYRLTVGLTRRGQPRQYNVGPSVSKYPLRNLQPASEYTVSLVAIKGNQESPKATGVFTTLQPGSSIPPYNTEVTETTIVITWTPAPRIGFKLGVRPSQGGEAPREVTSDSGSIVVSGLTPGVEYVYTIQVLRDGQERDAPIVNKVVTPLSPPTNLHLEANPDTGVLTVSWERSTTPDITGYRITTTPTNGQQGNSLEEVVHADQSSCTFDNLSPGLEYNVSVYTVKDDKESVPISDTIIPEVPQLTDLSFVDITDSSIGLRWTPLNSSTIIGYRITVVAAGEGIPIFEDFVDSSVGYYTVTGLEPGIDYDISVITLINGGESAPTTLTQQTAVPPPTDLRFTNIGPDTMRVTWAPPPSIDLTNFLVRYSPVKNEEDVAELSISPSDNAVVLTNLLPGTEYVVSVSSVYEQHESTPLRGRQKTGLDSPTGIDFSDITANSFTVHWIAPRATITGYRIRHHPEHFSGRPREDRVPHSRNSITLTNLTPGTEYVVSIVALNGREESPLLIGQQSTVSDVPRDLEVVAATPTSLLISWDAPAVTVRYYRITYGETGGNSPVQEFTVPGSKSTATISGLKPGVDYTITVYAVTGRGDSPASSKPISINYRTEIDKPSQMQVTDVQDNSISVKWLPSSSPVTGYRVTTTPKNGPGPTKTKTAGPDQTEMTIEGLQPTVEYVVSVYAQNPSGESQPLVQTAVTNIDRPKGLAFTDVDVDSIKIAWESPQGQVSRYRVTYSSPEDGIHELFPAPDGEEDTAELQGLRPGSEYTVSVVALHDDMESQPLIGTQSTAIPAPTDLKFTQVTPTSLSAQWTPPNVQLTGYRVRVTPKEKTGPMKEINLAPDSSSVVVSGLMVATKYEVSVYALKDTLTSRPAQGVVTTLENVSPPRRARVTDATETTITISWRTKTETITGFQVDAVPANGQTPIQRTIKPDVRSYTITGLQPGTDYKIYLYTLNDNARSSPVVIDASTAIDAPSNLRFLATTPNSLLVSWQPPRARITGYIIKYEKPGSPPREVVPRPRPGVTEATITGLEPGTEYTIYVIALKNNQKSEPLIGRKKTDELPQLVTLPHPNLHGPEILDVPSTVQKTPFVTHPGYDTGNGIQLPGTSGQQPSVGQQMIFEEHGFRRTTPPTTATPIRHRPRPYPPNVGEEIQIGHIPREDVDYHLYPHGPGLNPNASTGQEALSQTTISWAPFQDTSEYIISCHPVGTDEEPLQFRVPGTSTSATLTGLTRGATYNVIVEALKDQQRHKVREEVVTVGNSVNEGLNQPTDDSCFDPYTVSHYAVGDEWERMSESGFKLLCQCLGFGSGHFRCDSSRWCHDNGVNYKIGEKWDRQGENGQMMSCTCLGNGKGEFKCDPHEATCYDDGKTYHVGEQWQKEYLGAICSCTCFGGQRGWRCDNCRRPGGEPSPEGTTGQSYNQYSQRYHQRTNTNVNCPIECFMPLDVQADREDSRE

Compound in this assay: C#CCNC(=O)CCSSCCC(=O)NCCc1ccc(C=O)c(C=O)c1
Description: lysine labeling ratio R10:1 (500 µM / 50 µM probe), SILAC-ABPP in living cells; higher = lower intrinsic lysine reactivity toward the probe, active = 2 or less. The note with it: HeLa; probe concentrations 500 vs 50 µM. Put shortly:
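For each lysine, R is the median over forward and reverse replicates of the filtered median MS1 peptide ratio of high probe to low probe. The probe, an alkyne-tagged, disulfide-linked lysine probe, was given at 500 µM or 50 µM to living SILAC light and heavy HeLa cells in PBS at room temperature, with label swaps. Values are capped at 20.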
In the case of “SURF4 (lysine site: K22) (UniProt O15260)”, the “lysine labeling ratio R10:1” value was 3.81.

Turning to “RPS2 (lysine site: K275) (UniProt P15880)”, the “lysine labeling ratio R10:1” value was 1.57 (active).

As to “PPIB (lysine site: K186) (UniProt P23284)”, the “lysine labeling ratio R10:1” value was 3.18.

Turning to “DNAJA3 (lysine site: K391) (UniProt Q96EY1)”, the “lysine labeling ratio R10:1” value was 1.5 (active).

For the target “S100A6 (lysine site: K47) (UniProt P06703)”, the “lysine labeling ratio R10:1” value is 6.34.

“TM9SF2 (lysine site: K495) (UniProt Q99805)”: the “lysine labeling ratio R10:1” value is 4.38.

On to FAS (lysine site: K94) (UniProt P25445), for which the “lysine labeling ratio R10:1” value was 2.69.

Turning to “TFRC (lysine site: K95) (UniProt P02786)”, the “lysine labeling ratio R10:1” value is 4.27.

UniProt P62913 (lysine site: K154): the “lysine labeling ratio R10:1” value was 2.92.

For UniProt P60866 (lysine site: K8), the “lysine labeling ratio R10:1” value is 2.33.

With “NPR3 (lysine site: K208) (UniProt P17342)”, the “lysine labeling ratio R10:1” value is 5.04.

For “THBS1 (lysine site: K300) (UniProt P07996)”, the “lysine labeling ratio R10:1” value was 2.22.

Take “LAMC1 (lysine site: K1093) (UniProt P11047)”: the “lysine labeling ratio R10:1” value was 2.13.

Turning to UniProt Q9Y653 (lysine site: K215), the “lysine labeling ratio R10:1” value is 4.06.

“PARK7 (lysine site: K148) (UniProt Q99497)”: the “lysine labeling ratio R10:1” value is 3.31.

Turning to “CACNA2D1 (lysine site: K232) (UniProt P54289)”, the “lysine labeling ratio R10:1” value was 3.57.

In the case of UniProt P62888 (lysine site: K44), the “lysine labeling ratio R10:1” value is 2.17.

Consider UniProt P05787 (lysine site: K198), for which the “lysine labeling ratio R10:1” value is 7.97.

As for “THBS1 (lysine site: K201) (UniProt P07996)”, the “lysine labeling ratio R10:1” value was 3.89.

Consider “HSPG2 (lysine site: K4023) (UniProt P98160)”, for which the “lysine labeling ratio R10:1” value was 5.16.

In the case of “MCAM (lysine site: K236) (UniProt P43121)”, the “lysine labeling ratio R10:1” value was 6.1.

Regarding “FN1 (lysine site: K1623) (UniProt P02751)”, the “lysine labeling ratio R10:1” value is 1.34 (active).

For “SERPINH1 (lysine site: K94) (UniProt P50454)”, the “lysine labeling ratio R10:1” value was 3.29.

For UniProt Q16181 (lysine site: K373), the “lysine labeling ratio R10:1” value was 2.37.

Take “LRP1 (lysine site: K2009) (UniProt Q07954)”: the “lysine labeling ratio R10:1” value was 3.1.

With “TFRC (lysine site: K145) (UniProt P02786)”, the “lysine labeling ratio R10:1” value is 2.7.

Take “LMO7 (lysine site: K1264) (UniProt Q8WWI1)”: the “lysine labeling ratio R10:1” value is 4.64.

In the case of “CDH2 (lysine site: K699) (UniProt P19022)”, the “lysine labeling ratio R10:1” value is 10.6.

As to “KIAA1549 (lysine site: K1262) (UniProt Q9HCM3)”, the “lysine labeling ratio R10:1” value was 0.805 (active).

Regarding “FLOT1 (lysine site: K54) (UniProt O75955)”, the “lysine labeling ratio R10:1” value was 0.737 (active).

As to “PRDX2 (lysine site: K119) (UniProt P32119)”, the “lysine labeling ratio R10:1” value is 2 (active).

On to “THBS1 (lysine site: K919) (UniProt P07996)”, for which the “lysine labeling ratio R10:1” value was 1.72 (active).

As to UniProt Q8N441 (lysine site: K218), the “lysine labeling ratio R10:1” value was 1.33 (active).

For “DCTN2 (lysine site: K65) (UniProt Q13561)”, the “lysine labeling ratio R10:1” value was 1.14 (active).

Consider “LAMA5 (lysine site: K113) (UniProt O15230)”, for which the “lysine labeling ratio R10:1” value is 4.71.

As for UniProt Q15149 (lysine site: K2277), the “lysine labeling ratio R10:1” value is 0.748 (active).

Regarding “HBA1 (lysine site: K17) (UniProt P69905)”, the “lysine labeling ratio R10:1” value is 3.74.

Regarding “CCT3 (lysine site: K381) (UniProt P49368)”, the “lysine labeling ratio R10:1” value was 2.81.

With “CHCHD3 (lysine site: K86) (UniProt Q9NX63)”, the “lysine labeling ratio R10:1” value is 0.99 (active).

On to “EGFR (lysine site: K133) (UniProt P00533)”, for which the “lysine labeling ratio R10:1” value was 1.08 (active).
